# In PubChem BioAssay:
# Active and inactive are the calls of the source. Unless noted, no rule for the calls is given here.
# Assays:
# [1] = compounds binding Alexa647 anti-His antibody – biochemical, small-molecule microarray, 635 nm fluorescence, artefact control for SMM control protein annotation, primary screen (AID 1128); details: higher = more signal;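 also: score merges feature fluorescence with signal-to-noise for each printed compound spot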
# [2] = test system: Human papillomavirus type 1a E7 protein (residues 1-88); experiment: HPV1a E7 small-molecule binders, primary screen, biochemical, small-molecule microarray, residues 1-88, 635 nm (AID 1129); details: small-molecule microarray binding, fluorescence 635 nm; higher = more signal
# [3] = target: Focal adhesion kinase 1 (Homo sapiens) (UniProt Q05397); experiment: PTK2 protein binding on printed compound slides – biochemical, small-molecule microarray, 635/667 nm fluorescence, BSA, DTT, primary screen (AID 1130); details: 635 nm fluorescence, higher = more signal;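 also: composite of spot emission at 667 nm and signal to noise over triplicate slides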
# [4] = test system: Fibrinogen (Alexa647-labelled); experiment: Alexa647-fibrinogen binding to printed small molecules – biochemical, small-molecule microarray, 635/667 nm fluorescence, artefact control for SMM control-protein annotation, profiling panel (AID 1131); details: fibrinogen-A647 binding fluorescence, higher = more signal;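 also: z-score merges 667 nm fluorescence with per-spot signal-to-noise over triplicate slides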
# [5] = target: Follistatin (Homo sapiens) (UniProt P19883); experiment: FST protein binding to printed compounds – biochemical, small-molecule microarray, 635/667 nm fluorescence, primary screen (AID 1132); details: 635 nm fluorescence, higher = more signal
# [6] = target: Fibroblast growth factor 2 (Homo sapiens) (UniProt P09038); experiment: basic fibroblast growth factor binding to printed compounds – biochemical, small-molecule microarray, 635/667 nm fluorescence, primary screen (AID 1133); details: FGF2, fluorescence 635/667, higher = more signal
# [7] = JC-1 mitochondrial potential readout, lung cancer cells – cell-based, A549, JC-1 fluorescence, basal, 24 h, 100 nL, profiling panel (AID 1138); details: higher = more signal;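 also: A549 lung adenocarcinoma cells under basal conditions with no added stimulus; test concentration not given here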
# Lefty1 = Lefty1 protein binding to printed compounds – biochemical, small-molecule microarray, 635/667 nm fluorescence, primary screen (AID 1139); details: fluorescence 635/667, higher = more signal
# [8] = test system: wheat germ agglutinin (Triticum aestivum), Alexa647-labelled; experiment: Alexa647-WGA lectin binding to printed small molecules – biochemical, small-molecule microarray, 635/667 nm fluorescence, artefact control for SMM control-protein annotation, profiling panel (AID 1140); details: WGA-A647 binding, 635 nm fluorescence, higher = more signal;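 also: score merges 667 nm feature emission with signal to noise over triplicate slides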
# [9] = target: Luciferin 4-monooxygenase (Photinus pyralis) (UniProt P08659); experiment: inhibition of purified Photinus pyralis luciferase – biochemical, luminescence, purified enzyme, 2006 set, primary screen (AID 1141); details: purified firefly luciferase, SteadyGlo luminescence, 30 min; higher = more signal, called active from +8 up or from −8 down;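 also: cell-free assay with purified firefly luciferase at 100 ng per well in PBS; test concentration not given here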
# [10] = test system: Wnt5a (protein binding on small-molecule microarray); experiment: small molecules binding Wnt5a protein – biophysical, small-molecule microarray, 635/667 nm fluorescence, primary screen (AID 1142); details: 635 nm fluorescence, higher = more signal;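 also: fluorescence read at 667 nm with signal to noise per printed feature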
# [11] = ATP-based viability of Huh7 replicon cells – cell-based, CellTiter-Glo luminescence, basal, 48 h, cytotoxicity control for HCV replication inhibitor project, primary screen (AID 1143); details: higher = more signal, called active from +8 up or from −8 down;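 also: Huh7 hepatoma cells carrying a hepatitis C replication reporter with no stimulus; test concentration not given here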
# [12] = Pseudomonas biofilm growth suppression – PAO1 strain, BacTiter-Glo luminescence, LB-PBS, primary screen (AID 1144); details: P. aeruginosa PAO1 biofilm, 12 h, higher = more signal
# [13] = basal CRE-LacZ reporter activity in PC12 – cell-based, unstimulated, primary screen (AID 1145); details: no forskolin, luminescence, 4.5 h, higher = more signal, called active from +8 up or from −8 down
# [14] = forskolin-driven CRE-LacZ activity in PC12 – cell-based, CRE-LacZ reporter, forskolin-stimulated, primary screen (AID 1146); details: luminescence, 4.5 h, higher = more signal, called active from +8 up or from −8 down;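 also: PC12 cells with 6xCRE LacZ reporter stimulated by forskolin 10 µM; beta-galactosidase reporter signal reflecting CREB driven transcription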
# [15] = target: Streptavidin (Streptomyces avidinii) (UniProt P22629); experiment: compounds binding control protein streptavidin – biophysical, small-molecule microarray, 635/667 nm fluorescence, artefact control for SMM compound annotation, primary screen (AID 1147); details: higher = more signal;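 also: signal reflects streptavidin binding to arrayed compounds as a control protein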
# [16] = probe aInhba binding on compound microarray – biochemical, small-molecule microarray, 635/667 nm fluorescence, primary screen (AID 1148); details: higher = more signal;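 also: score merges 667nm spot fluorescence with signal-to-noise for antibody binding to printed compounds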
# Torsin-1A (Homo sapiens) [17] = target: Torsin-1A (Homo sapiens) (UniProt O14656); experiment: TOR1A wild-type binding on microarray – cell lysate, small-molecule microarray, lysate, 635/667 nm, primary screen (AID 1149); details: COS7 hTOR1A-WT lysate, 635 nm fluorescence, higher = more signal
# Torsin-1A (Homo sapiens) [18] = target: Torsin-1A (Homo sapiens) (UniProt O14656); experiment: torsin A mutant lysate binding on microarrays – cell lysate, small-molecule microarray, COS7 lysate, 635/667 nm fluorescence, primary screen (AID 1150); details: COS7 hTOR1A mutant lysate, 635 nm fluorescence, higher = more signal;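 also: score pools 667 nm emission and signal to noise measuring lysate protein binding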
# [19] = test system: Sonic hedgehog protein (Shh); experiment: Sonic hedgehog microarray binding compounds – biochemical, small-molecule microarray, 635/667 nm fluorescence, primary screen (AID 1151); details: 635 nm fluorescence, higher = more signal;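 also: Shh protein binding to compounds spotted on small-molecule microarray slides; score combines spot fluorescence intensity with signal-to-noise across triplicate slides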
# Chain of Torsin-1A (Homo sapiens) (O14656 whole entry, looked up): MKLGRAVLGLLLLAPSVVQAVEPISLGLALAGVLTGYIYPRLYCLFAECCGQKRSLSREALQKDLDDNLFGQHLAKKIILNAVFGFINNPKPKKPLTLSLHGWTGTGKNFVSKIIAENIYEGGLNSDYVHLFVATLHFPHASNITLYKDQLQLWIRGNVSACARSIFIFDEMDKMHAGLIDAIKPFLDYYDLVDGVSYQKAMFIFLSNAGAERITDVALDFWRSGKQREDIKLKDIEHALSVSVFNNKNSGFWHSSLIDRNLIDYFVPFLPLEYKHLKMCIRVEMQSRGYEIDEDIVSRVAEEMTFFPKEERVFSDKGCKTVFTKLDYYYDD
# Chain of Streptavidin (Streptomyces avidinii) (P22629 whole entry, looked up): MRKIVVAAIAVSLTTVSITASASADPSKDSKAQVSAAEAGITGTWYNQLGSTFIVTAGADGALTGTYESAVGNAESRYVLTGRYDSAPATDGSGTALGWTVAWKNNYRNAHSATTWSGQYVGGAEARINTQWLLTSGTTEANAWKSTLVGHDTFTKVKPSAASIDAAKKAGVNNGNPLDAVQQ
# Chain of Fibroblast growth factor 2 (Homo sapiens) (P09038 whole entry, looked up): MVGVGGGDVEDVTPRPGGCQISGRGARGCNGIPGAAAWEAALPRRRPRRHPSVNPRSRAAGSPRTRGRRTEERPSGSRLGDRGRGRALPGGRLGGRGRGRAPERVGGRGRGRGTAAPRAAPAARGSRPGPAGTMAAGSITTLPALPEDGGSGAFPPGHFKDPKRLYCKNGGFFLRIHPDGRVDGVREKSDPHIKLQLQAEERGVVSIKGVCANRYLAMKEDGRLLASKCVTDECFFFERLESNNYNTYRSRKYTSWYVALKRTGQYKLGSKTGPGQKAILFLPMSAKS
# Chain of Follistatin (Homo sapiens) (P19883 whole entry, looked up): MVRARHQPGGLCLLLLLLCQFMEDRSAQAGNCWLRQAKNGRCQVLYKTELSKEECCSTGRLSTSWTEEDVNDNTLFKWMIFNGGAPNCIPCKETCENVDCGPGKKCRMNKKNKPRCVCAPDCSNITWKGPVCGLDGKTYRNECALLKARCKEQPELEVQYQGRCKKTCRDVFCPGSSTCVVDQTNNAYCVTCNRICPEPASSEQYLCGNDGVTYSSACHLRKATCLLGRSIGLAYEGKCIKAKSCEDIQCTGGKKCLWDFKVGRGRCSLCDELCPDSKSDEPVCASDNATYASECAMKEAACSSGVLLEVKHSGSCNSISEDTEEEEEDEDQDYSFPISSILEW
# Chain of Luciferin 4-monooxygenase (Photinus pyralis) (P08659 whole entry, looked up): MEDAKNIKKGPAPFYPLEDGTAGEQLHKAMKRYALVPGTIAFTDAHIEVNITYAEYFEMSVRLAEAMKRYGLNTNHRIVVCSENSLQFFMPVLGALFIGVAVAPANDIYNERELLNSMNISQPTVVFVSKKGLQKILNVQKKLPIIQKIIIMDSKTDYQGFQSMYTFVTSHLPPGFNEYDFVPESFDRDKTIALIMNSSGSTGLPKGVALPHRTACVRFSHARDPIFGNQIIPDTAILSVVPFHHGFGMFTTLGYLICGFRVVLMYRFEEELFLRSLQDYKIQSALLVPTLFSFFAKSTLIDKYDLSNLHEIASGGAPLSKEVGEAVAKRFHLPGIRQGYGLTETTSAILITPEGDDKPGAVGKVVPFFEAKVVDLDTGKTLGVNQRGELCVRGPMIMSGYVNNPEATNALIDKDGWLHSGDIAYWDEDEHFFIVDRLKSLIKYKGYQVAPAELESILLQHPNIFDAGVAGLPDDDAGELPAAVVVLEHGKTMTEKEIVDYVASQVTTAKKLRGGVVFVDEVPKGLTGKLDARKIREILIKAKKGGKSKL
# Chain of Focal adhesion kinase 1 (Homo sapiens) (Q05397 whole entry, looked up): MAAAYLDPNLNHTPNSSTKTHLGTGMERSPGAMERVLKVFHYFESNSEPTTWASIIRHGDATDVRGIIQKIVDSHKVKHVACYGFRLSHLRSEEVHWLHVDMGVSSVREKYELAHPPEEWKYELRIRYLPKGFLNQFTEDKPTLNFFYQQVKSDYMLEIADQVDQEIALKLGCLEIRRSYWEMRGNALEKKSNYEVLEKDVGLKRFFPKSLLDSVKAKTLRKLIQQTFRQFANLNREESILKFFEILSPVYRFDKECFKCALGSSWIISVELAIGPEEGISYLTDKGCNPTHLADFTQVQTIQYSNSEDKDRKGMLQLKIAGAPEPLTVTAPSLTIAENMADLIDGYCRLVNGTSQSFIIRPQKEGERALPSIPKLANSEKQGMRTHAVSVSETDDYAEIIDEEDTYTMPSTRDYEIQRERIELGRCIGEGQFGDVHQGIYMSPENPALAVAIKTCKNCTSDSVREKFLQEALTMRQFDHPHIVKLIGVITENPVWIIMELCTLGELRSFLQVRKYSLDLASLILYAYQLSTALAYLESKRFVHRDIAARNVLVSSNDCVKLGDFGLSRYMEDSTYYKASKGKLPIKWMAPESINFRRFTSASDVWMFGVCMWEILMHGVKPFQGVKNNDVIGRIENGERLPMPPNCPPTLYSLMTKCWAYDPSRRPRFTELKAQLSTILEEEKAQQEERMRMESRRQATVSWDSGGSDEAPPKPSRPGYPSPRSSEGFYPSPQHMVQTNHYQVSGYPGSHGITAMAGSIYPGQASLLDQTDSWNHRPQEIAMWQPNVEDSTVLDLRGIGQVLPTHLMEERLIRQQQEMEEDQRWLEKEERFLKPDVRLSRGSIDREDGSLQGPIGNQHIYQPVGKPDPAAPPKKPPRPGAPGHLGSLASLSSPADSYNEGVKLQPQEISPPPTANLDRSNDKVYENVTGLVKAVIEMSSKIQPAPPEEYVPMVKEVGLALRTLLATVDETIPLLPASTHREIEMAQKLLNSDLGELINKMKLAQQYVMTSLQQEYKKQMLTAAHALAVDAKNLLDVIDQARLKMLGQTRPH
SMILES,composite z-score [1],composite z-score [2],composite z-score [3],composite z-score [4],composite z-score [5],composite z-score [6],z-score [7],composite z-score (Lefty1),composite z-score [8],z-score [9],composite z-score [10],z-score [11],z-score [12],z-score [13],z-score [14],composite z-score [15],composite z-score [16],composite z-score (Torsin-1A (Homo sapiens) [17]),composite z-score (Torsin-1A (Homo sapiens) [18]),composite z-score [19]
O=C1c2ccccc2[C@](Cc2ccccc2I)(C(=O)O)[C@H](c2ccc(CO)cc2)N1Cc1ccccc1C(F)(F)F,1.3,1.09,0.425,0.9,0.72,-0.238,-0.635,-0.374,1.12,0.63 (inactive),-0.186,-1.17 (inactive),-0.99 (inactive),-0.295 (inactive),0.748 (inactive),0.477,-0.024,-0.242,-0.203,-0.489
O[C@@H](Cc1ccccc1)[C@@H](/C=C/c1ccccc1)NCc1ccccc1Br,-0.538,-0.85,-0.716,-0.354,-1.19,-1.14,0.772,-1.64,0.217,0.284 (inactive),-1.01,-0.626 (inactive),-0.662 (inactive),2.67 (inactive),-2.09 (inactive),-0.736,-0.205,-2.13,-1.9,-1.08
C=CCOC(=O)[C@@H]1[C@H]2C(=O)O[C@H](c3ccccc3)[C@H](c3ccccc3)N2[C@H](c2ccc(OCCOC(=O)[C@H]3C[C@H]4C(=O)N[C@@H](Cc5ccccc5)C(=O)N4[C@H]3c3ccc(O)cc3)cc2)[C@@]12C(=O)Nc1ccc(I)cc12,1.77,1.19,0.0087,0.521,1.36,1.39,-1.55,1.32,0.815,-1.79 (inactive),0.388,-0.409 (inactive),-0.00469 (inactive),5.82 (inactive),11.7 (active),0.593,-0.0391,0.72,0.544,1.81
O=C1OCC=C[C@H]2OC34C=CCN(CCN5CCOCC5)C(=O)[C@H]3N(CCCCCCO)C(=O)[C@@H]4[C@@H]12 (stereo not given in full),3.21,-0.206,-0.0142,-0.469,0.277,-0.131,0.582,0.659,-0.0261,-0.689 (inactive),0.0272,-0.39 (inactive),1.73 (inactive),0.862 (inactive),-0.201 (inactive),-0.278,-0.0604,0.135,-0.0406,0.572
C=CCN1Cc2ccccc2C[C@]2(N=C(c3ccc(OCCCO)cc3)O[C@@H]2c2ccccc2)C1=O,1.66,1.12,0.692,0.441,1.36,1.76,1.21,0.706,0.436,-1.87 (inactive),0.469,-4.28 (inactive),-0.066 (inactive),1.64 (inactive),-1.28 (inactive),-0.138,0.167,0.821,1.15,1.81
CN1C(=O)C2C=CC(C(O)C(c3ccccc3)c3ccccc3)N(Nc3ccccc3)C2C1=O (stereo not given),0.889,1.19,0.668,1.03,1.36,0.0635,0.0496,0.643,0.889,-0.0128 (inactive),0.35,-1.91 (inactive),-0.437 (inactive),-0.14 (inactive),0.574 (inactive),1.49,0.0857,0.096,0.585,0.424
C=CC[C@@]1(C(=O)OC)N=C(c2ccc(OCCCO)cc2)O[C@@H]1c1ccccc1CN=[N+]=[N-],0.78,0.996,0.242,0.0758,1.05,0.0452,0.00108,0.543,-0.0321,0.668 (inactive),0.0122,-4.22 (inactive),-0.88 (inactive),-1.03 (inactive),-1.5 (inactive),-0.233,-0.212,0.0478,-0.249,0.838
COC(=O)C(CC#Cc1ccc2c(c1)[C@]1(C(=O)N2)[C@H](C(=O)N2CCCCCCC2)[C@H]2C(=O)O[C@H](c3ccccc3)[C@H](c3ccccc3)N2[C@@H]1c1ccccc1OCCO)C(=O)OC,3,1.35,4.24,0.654,1.56,0.197,-1.08,1.89,1.73,-0.525 (inactive),2.44,-3.54 (inactive),-0.429 (inactive),-0.141 (inactive),-0.81 (inactive),4.06,2.24,3.84,3.73,2.04
Cc1ccc(S[C@]2(C(=O)NCc3ccccc3)CC(=O)N(Cc3cc(C(F)(F)F)cc(C(F)(F)F)c3)[C@@H]2c2ccc(CO)cc2)cc1,-0.0768,-0.469,-0.187,-1.25,0.401,-0.568,-0.0446,-0.0758,-1.01,-0.372 (inactive),-0.492,-0.0639 (inactive),0.315 (inactive),0.829 (inactive),1.21 (inactive),-0.684,-0.126,-1.3,-0.755,0.824
COCCOC(=O)N1C(=O)[C@@]2(c3cc(C#CCCO)ccc31)[C@H](c1ccc(O)cc1)N1[C@H](c3ccccc3)[C@H](c3ccccc3)OC(=O)[C@H]1[C@@H]2C(=O)N1CCCCCCC1,2.4,1,0.855,0.771,1.43,1.6,-0.183,1.21,1.06,-0.179 (inactive),0.799,-0.883 (inactive),-0.569 (inactive),0.568 (inactive),-0.268 (inactive),0.825,0.62,0.705,0.667,1.65
